# Sm TGR inh – inhibitors of Schistosoma mansoni thioredoxin glutathione reductase; Q962Y6; purified TGR, DTNB reduction, TNB absorbance 405 nm; Potency, µM (top dose mostly 114 µM), inactives show at the highest dose activity change, negative = inhibition, most hits filed as inhibitors; 360,000 tested, 3% active; AID 485364; active = well fitted inhibition curve with a large enough effect; inconclusive = small, poorly fitted or top-dose-only effect; inactive = no such curve, though single readings can be large or run the other way; also: potency is read from the fitted curve at half-maximal effect; % is scaled to controls: 0 for no effect and ±100 for the full control effect; nearly all actives have a fitted effect of over 60% in size
#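 Kinetic colorimetric format: TGR-catalysed, NADPH-driven DTNB reduction monitored via TNB absorbance. Enzyme dispensed at 20 nM; compound exposure 15 min at room temperature before reaction start.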
# Cycloheximide cs – affects cycloheximide protein synthesis inhibition readout, counter-screen. max response, %. cell reporter, cycloheximide protein synthesis inhibition counterscreen. 300,000 tested, 12% active; in the data active = max response mostly above about 13%, no sharp cut-off; inactive = mostly below about 14%; also: read at 38.3 µM for the half of the compounds with a filed dose; 0% is about no effect
# Shiga inhibitor – Shiga toxin inhibition | Vero cells, Shiga toxin protein synthesis inhibition reporter | inhibition, % at 38.7 µM | 290,000 tested, 9.2% active | AID 2315; in the data active = inhibition mostly above about 28%, no sharp cut-off; inactive = mostly below about 43%; also: 0% is about no effect
# FMDV antiviral – blocks foot and mouth disease virus. Potency, µM (titrated, usually from 57.9 µM), for inactives: at the highest dose activity change, negative = inhibition, hits mostly inhibitors. AID 1159524. 410,000 tested, 1.2% active. FMDV antiviral cell-based qHTS; calls by dose curve; tested in HEK293T cells; also: read-out not given here; potency is read from the fitted curve at half-maximal effect; % is scaled to controls: 0 for no effect and ±100 for the full control effect; nearly all actives have a fitted effect of over 45% in size
# The depositor's hits bear a star; u = inconclusive; x = no result given; + = active, no number. Most compounds without a hit are left out; they make up all but 12% or so of the library.
SMILES,Sm TGR inh,Cycloheximide cs,Shiga inhibitor,FMDV antiviral
O=C(c1cnccn1)N1CCCC(N2CCN(c3cccc(Cl)c3)CC2)C1 (stereo unspecified),89µM*,10,-16,7%
N[C@@H](C(=O)O)c1cc(O)ccc1Cl,x,x,x,-3%
O=C1NC(=Nc2ccc3ccccc3c2)S/C1=C/c1ccco1,28µM*,18,26,29%
COc1ccc(N=Cc2c(O)[nH]c3ccccc23)cc1,-25%,37*,40*,41%
Cc1cn(C2CC(N=[N+]=[N-])C(CO)O2)c(=O)[nH]c1=O (stereo unspecified),x,x,x,-13%
Oc1ccc(Cl)cc1CNc1ccc(Br)cn1,1%,45*,111*,-93%
COc1ccc2nc(SCC(O)c3cccc(Br)c3)[nH]c2c1 (stereo unspecified),-5%,x,x,18%
O=C(O)c1cc(O)c2c(c1)[C@H]([C@H]1c3cc(C(=O)O)cc(O)c3C(=O)c3c(O[C@@H]4O[C@H](CO)[C@@H](O)[C@H](O)[C@H]4O)cccc31)c1cccc(O[C@@H]3O[C@H](CO)[C@@H](O)[C@H](O)[C@H]3O)c1C2=O,x,x,x,-24%
COCCN1CN(S(=O)(=O)c2cccc(Cl)c2)c2nc3ccccc3nc21,-8%,-4,2,4%
CCC1CCCCN1CC(=O)c1c(C)[nH]c2ccccc12 (stereo unspecified),45µM*,13,22,-8%
O=C(CCl)Nc1cccc(S(=O)(=O)NC2=NCCC2)c1,6.3µM*,10,-7,-25%
CCN(CC)S(=O)(=O)c1ccc(Cl)c(NC(=S)NC(=O)C2CCCC2)c1,-26%,x,x,20µM*
Cc1cccc(N2CCN(C(=O)c3cnn(-c4cccc(Cl)c4C)c3C3CCNCC3)CC2)c1C,2%,x,x,-19%
CC1(C)CC(=O)C(C=NCc2ccc3c(c2)OCO3)=C(O)C1,2%,+,-4,0%
Cc1nc(OCC(C)C)c2sc3nc4c(cc3c2n1)COC(C)(C)C4,0%,20*,60*,-10%
CCOC(=O)C1CCCN(C(c2ccccn2)c2c(C)[nH]c3ccccc23)C1 (stereo unspecified),0.32µM*,9,-5,5%
O=C(CN1C(=O)COc2ccc(S(=O)(=O)NC3CCCC3)cc21)Nc1ccc(Cl)cc1F,-5%,x,x,38%
COc1ccccc1/C=N/N1C(=O)C(CC(=O)Nc2ccc([N+](=O)[O-])cc2OC)SC1=Nc1cccc(C)c1C (stereo unspecified),x,-2,-3,x
O=C(COC(=O)/C=C/c1ccco1)NCCc1ccccc1,22µM*,2,15,13%
COc1cccc(NC(=O)c2ccccc2F)c1,5%,x,x,56%
CC(C)c1ccc(NC(=O)CSc2ncccc2C(=O)Oc2cccc([N+](=O)[O-])c2)cc1,-4%,46*,36*,17%
Cn1c(-c2cc3ccc(OC(=O)C(C)(C)C)cc3oc2=O)nc2ccccc21,1%,12,32,46%
CN(C)S(=O)(=O)c1ccc(NCC2COc3ccccc3O2)c([N+](=O)[O-])c1 (stereo unspecified),-8%,27*,49,-3%
COc1ccc(-c2nc(Cn3c(SCc4ccc(C)cc4)nc4ccncc43)c(C)o2)cc1OC,u,48*,101*,-8%
CCN(Cc1ccccc1)C(=O)c1ccc(CS(=O)c2ccccc2C)o1 (stereo unspecified),14µM*,-3,-7,-3%
SMILES,Sm TGR inh,Cycloheximide cs,Shiga inhibitor,FMDV antiviral
COc1ccc(C/C(C)=N/NC(=O)c2cccnc2)cc1,-9%,27*,11,-3%
COCCNc1nc2c(c(=O)n(Cc3ccc(OC)cc3)c(=O)n2C)n1C,-24%,3,-16,u
CN(C(=O)CSc1nc2ccccc2n1CC(=O)NCc1ccc(F)cc1)c1ccc(F)cc1,13%,x,x,16%
O=C(c1ccccc1)N1N=C(C(F)(F)F)CC1(O)c1ccc(F)cc1 (stereo unspecified),6%,25*,59*,-3%
O=C(Nc1ccccc1)Nc1ccc(Cl)c([N+](=O)[O-])c1,2%,37*,81*,-5%
COC(=O)c1cc(/C=C/c2ccccc2)[nH]n1,-10%,20*,25*,65%
Oc1cccc(Nc2ccccc2)c1,0%,x,x,-15%
COCCCNC(=O)C1CCN(C(=O)c2ccc(-n3ccc4ccccc43)s2)CC1,9%,x,x,17%
Cc1cccc(C(=O)Nc2ccc(OCc3cc(=O)n4ccc(C)cc4n3)cc2)c1,-6%,x,x,-5%
CC(=O)Cc1nsc(Nc2ccc(F)cc2)n1,-12%,22,65*,0%
C/C=C\C=C/C(=O)Nc1cccc(C2=NOC3(C2)C[C@@H](C(N)=O)N(C(=O)COc2ccc(Cl)cc2)C3)c1 (stereo partly specified),3.2µM*,2,-3,0%
O=C(COc1cccnc1[N+](=O)[O-])Nc1ccc2c(c1)OCO2,-1%,-2,59,24%
CN(C)c1ccc(CNC(=O)CCCN2C(=O)c3cccnc3Oc3ccc(Cl)cc32)cc1,0%,x,x,-9%
CC(=O)N1N=C(c2cccs2)CC1c1ccc(Br)cc1 (stereo unspecified),-2%,32*,33,10%
O=C(NCCCCNC(=O)c1ccccc1F)c1ccccc1F,11%,-4,-4,-10%
Cn1c(-c2cccs2)nc2ccccc21,0%,35*,125*,49%

# High-throughput results from PubChem BioAssay.
